Measurements published in the supplement of paper PMC10849652.
About 8,800 targets were measured; listed, in parts, are those with a hit and a random draw of the rest. About 0.5% of all pairs of compound and target were hits.

Assays:
Assay in all cases: log2 fold change, soluble protein after heating vs DMSO (PISA); higher = thermal stabilisation; K562 lysate, 10 uM; active = over 0.2 and 3.5 SD of the protein, either way, in both replicates (recomputed)
lapatinib = compound: CS(=O)(=O)CCNCc1ccc(-c2ccc3ncnc(Nc4ccc(OCc5cccc(F)c5)c(Cl)c4)c3c2)o1 [lapatinib]
Summary of the method: (§1)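 K562 pellets were dounce-homogenised in PBS pH 7.4 with 1 mM MgCl2, and the crude extract at 1 mg/mL protein was treated with 10 μM compound for 30 min. Aliquots were heated for 3 min across 48°C-58°C, pooled, and brought to 0.5% NP-40 at 4°C; soluble protein was the supernatant after 21,000xg for 90 min. Soluble protein was quantified by TMTpro 16plex LC-MS/MS with channel sums equalised, and reported as log2 fold change in thermal stability against DMSO controls, with values from duplicates.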

pictilisib = compound: CS(=O)(=O)N1CCN(Cc2cc3nc(-c4cccc5[nH]ncc45)nc(N4CCOCC4)c3s2)CC1 [pictilisib]
Summary of the method: as §1

crizotinib = compound: C[C@@H](Oc1cc(-c2cnn(C3CCNCC3)c2)cnc1N)c1c(Cl)ccc(F)c1Cl [crizotinib]
Summary of the method: as §1

[1] = compound: C[C@H](C1=CC=C(C=C1)C(=O)NC2=C3C=CNC3=NC=C2)N
Summary of the method: as §1

duvelisib = compound: C[C@H](Nc1ncnc2nc[nH]c12)c1cc2cccc(Cl)c2c(=O)n1-c1ccccc1 [duvelisib]
Summary of the method: as §1

gandotinib = compound: Cc1cc(Nc2cc(CN3CCOCC3)c3nc(C)c(Cc4ccc(Cl)cc4F)n3n2)n[nH]1 [gandotinib]
Summary of the method: as §1

tozasertib = compound: Cc1cc(Nc2cc(N3CCN(C)CC3)nc(Sc3ccc(NC(=O)C4CC4)cc3)n2)n[nH]1 [tozasertib]
Summary of the method: as §1

doramapimod = compound: Cc1ccc(-n2nc(C(C)(C)C)cc2NC(=O)Nc2ccc(OCCN3CCOCC3)c3ccccc23)cc1 [doramapimod]
Summary of the method: as §1

bafetinib = compound: Cc1ccc(NC(=O)c2ccc(CN3CC[C@H](N(C)C)C3)c(C(F)(F)F)c2)cc1Nc1nccc(-c2cncnc2)n1 [bafetinib]
Summary of the method: as §1

[2] = compound: Cc1cccc(CC(=O)N2CCc3c2ccc(-c2cn(C)c4ncnc(N)c24)c3F)n1
Summary of the method: as §1

nilotinib = compound: Cc1cn(-c2cc(NC(=O)c3ccc(C)c(Nc4nccc(-c5cccnc5)n4)c3)cc(C(F)(F)F)c2)cn1 [nilotinib]
Summary of the method: as §1

[3] = compound: Cc1nc(Nc2n[nH]c3c2CN(C(=O)N[C@H](CN(C)C)c2ccccc2)C3(C)C)c2sccc2n1
Summary of the method: as §1

dasatinib = compound: Cc1nc(Nc2ncc(C(=O)Nc3c(C)cccc3Cl)s2)cc(N2CCN(CCO)CC2)n1 [dasatinib]
Summary of the method: as §1

[4] = compound: Cc1ncc(-c2ccnc(Nc3ccc(S(C)(=O)=O)cc3)n2)n1C(C)C
Summary of the method: as §1

[5] = compound: Cn1cc(-c2ccc3c(c2)CCN3C(=O)Cc2cccc(C(F)(F)F)c2)c2c(N)ncnc21
Summary of the method: as §1

quisinostat = compound: Cn1cc(CNCC2CCN(c3ncc(C(=O)NO)cn3)CC2)c2ccccc21 [quisinostat]
Summary of the method: as §1

tipifarnib = compound: Cn1cncc1[C@@](N)(c1ccc(Cl)cc1)c1ccc2c(c1)c(-c1cccc(Cl)c1)cc(=O)n2C [tipifarnib]
Summary of the method: as §1

[6] = compound: NC(=O)Nc1cc(-c2cccc(F)c2)sc1C(=O)N[C@H]1CCCNC1
Summary of the method: as §1

[7] = compound: NC(=O)c1cnc(N[C@@H]2CCCC[C@@H]2N)nc1Nc1cccc(-n2nccn2)c1
Summary of the method: as §1

[8] = compound: NC1(c2ccc(-c3nc4ccn5c(=O)[nH]nc5c4cc3-c3ccccc3)cc2)CCC1
Summary of the method: as §1

Measured: log2 fold change

ACACA isoform 4 (UniProt Q13085)
inactive: lapatinib -0.019 | pictilisib 0 | crizotinib -0.081 | [1] -0.001 | duvelisib 0.032 | gandotinib -0.068 | tozasertib 0.033 | doramapimod 0.045 | bafetinib -0.056 | [2] 0.061 | nilotinib -0.032 | [3] 0.004 | dasatinib -0.037 | [4] 0.028 | [5] 0.043 | quisinostat -0.024 | tipifarnib 0.081 | [6] 0.03 | [7] 0.01 | [8] -0.019

ANLN (UniProt Q9NQW6)
Chain of UniProt Q9NQW6 (Q9NQW6 whole entry, looked up): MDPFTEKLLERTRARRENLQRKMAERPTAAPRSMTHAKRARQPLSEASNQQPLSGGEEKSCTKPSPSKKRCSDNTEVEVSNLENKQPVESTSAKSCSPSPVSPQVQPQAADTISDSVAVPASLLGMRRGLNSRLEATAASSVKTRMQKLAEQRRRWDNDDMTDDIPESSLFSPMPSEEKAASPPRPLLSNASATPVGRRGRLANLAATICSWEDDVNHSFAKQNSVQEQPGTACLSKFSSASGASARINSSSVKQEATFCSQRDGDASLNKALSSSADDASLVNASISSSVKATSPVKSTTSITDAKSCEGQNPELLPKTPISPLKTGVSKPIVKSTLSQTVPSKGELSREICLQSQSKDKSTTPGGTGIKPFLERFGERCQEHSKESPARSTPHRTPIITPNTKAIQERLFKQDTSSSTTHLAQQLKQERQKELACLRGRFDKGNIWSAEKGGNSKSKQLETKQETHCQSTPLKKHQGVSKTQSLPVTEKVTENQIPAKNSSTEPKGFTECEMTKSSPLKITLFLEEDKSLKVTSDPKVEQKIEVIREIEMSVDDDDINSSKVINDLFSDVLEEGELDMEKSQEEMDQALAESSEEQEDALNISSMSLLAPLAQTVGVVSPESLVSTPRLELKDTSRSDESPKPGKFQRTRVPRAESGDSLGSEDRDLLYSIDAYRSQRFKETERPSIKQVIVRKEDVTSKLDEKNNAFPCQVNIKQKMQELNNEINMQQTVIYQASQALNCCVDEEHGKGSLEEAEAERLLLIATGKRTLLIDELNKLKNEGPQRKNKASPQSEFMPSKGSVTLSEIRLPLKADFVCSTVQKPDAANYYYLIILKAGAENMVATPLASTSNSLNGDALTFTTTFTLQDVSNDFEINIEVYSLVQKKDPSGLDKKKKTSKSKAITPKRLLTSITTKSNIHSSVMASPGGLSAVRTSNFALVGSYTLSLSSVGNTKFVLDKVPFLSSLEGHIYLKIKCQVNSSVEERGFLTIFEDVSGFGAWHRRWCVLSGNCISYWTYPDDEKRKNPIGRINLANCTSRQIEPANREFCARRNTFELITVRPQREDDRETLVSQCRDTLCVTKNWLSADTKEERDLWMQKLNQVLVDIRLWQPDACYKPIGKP
inactive: lapatinib -0.007 | pictilisib 0.004 | crizotinib -0.02 | [1] -0.037 | duvelisib -0.02 | gandotinib 0.024 | tozasertib 0.052 | doramapimod 0.01 | bafetinib -0.038 | [2] 0.028 | nilotinib -0.023 | [3] 0.047 | dasatinib -0.009 | [4] -0.018 | [5] 0.04 | quisinostat -0.072 | tipifarnib -0.041 | [6] 0.006 | [7] -0.013 | [8] 0.015

ABCF3 (UniProt Q9NUQ8)
Chain of UniProt Q9NUQ8 (Q9NUQ8 whole entry, looked up): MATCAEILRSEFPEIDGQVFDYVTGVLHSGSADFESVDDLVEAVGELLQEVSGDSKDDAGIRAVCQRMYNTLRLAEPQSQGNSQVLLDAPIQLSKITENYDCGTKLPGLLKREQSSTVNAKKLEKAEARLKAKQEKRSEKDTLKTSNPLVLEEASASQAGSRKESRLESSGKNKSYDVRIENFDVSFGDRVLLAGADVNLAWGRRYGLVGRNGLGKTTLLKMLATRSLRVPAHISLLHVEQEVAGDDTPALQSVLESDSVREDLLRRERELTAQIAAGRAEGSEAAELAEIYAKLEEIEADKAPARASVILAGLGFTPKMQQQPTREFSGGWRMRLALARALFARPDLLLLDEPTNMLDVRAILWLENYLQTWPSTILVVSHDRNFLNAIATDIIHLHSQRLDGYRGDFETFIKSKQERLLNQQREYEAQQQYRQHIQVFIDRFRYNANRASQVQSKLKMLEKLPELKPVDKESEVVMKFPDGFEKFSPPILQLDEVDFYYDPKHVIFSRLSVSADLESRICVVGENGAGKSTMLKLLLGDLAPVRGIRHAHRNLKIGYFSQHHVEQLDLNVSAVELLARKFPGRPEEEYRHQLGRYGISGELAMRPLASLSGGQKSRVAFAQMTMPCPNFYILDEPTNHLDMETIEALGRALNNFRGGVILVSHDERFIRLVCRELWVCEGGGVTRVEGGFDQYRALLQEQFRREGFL
inactive: lapatinib -0.019 | pictilisib 0.006 | crizotinib -0.033 | [1] 0.02 | duvelisib 0.018 | gandotinib -0.075 | tozasertib 0.063 | doramapimod 0.011 | bafetinib -0.062 | [2] 0.017 | nilotinib -0.025 | [3] 0.014 | dasatinib -0.053 | [4] 0.001 | [5] 0.044 | quisinostat -0.04 | tipifarnib -0.003 | [6] 0.012 | [7] 0.011 | [8] -0.062

ACTBL2 (UniProt Q562R1)
Chain of UniProt Q562R1 (Q562R1 whole entry, looked up): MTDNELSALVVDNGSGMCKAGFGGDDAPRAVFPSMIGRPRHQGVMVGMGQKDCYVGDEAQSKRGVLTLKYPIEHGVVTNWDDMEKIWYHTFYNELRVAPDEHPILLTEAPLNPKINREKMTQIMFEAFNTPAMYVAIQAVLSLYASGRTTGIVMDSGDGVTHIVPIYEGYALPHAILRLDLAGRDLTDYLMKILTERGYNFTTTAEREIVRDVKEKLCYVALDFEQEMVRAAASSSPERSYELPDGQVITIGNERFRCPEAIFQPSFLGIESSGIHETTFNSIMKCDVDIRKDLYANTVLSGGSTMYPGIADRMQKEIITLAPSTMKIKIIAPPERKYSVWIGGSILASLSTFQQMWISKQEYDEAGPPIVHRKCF
active: [2] -0.547
inactive: lapatinib 0.163 | pictilisib 0.102 | crizotinib 0.091 | [1] 0.408 | duvelisib -0.035 | gandotinib -0.166 | tozasertib -0.201 | doramapimod -0.15 | bafetinib 0.37 | nilotinib 0.32 | [3] -0.036 | dasatinib -0.075 | [4] 0.139 | [5] -0.067 | quisinostat 0.184 | tipifarnib 0.087 | [6] -0.03 | [7] -0.008 | [8] 0.006

ABCD3 (UniProt P28288)
Chain of UniProt P28288 (P28288 whole entry, looked up): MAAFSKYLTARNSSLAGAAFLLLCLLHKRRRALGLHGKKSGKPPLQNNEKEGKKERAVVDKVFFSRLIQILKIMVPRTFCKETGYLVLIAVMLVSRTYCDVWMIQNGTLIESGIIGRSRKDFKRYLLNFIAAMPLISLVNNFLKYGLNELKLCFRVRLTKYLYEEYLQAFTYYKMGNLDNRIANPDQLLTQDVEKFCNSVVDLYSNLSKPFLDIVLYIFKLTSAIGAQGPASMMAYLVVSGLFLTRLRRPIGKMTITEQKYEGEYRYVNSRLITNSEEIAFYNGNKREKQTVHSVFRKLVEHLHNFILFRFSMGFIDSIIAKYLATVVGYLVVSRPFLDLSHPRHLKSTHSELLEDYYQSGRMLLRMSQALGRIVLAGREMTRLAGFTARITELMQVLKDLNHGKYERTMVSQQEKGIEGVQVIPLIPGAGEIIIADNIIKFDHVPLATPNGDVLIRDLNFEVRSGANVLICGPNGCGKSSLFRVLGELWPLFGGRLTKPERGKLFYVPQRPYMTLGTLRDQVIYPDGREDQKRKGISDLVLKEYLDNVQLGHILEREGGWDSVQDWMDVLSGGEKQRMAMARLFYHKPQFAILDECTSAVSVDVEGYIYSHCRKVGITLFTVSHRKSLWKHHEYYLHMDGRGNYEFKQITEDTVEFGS
inactive: lapatinib 0.179 | pictilisib -0.019 | crizotinib -0.063 | [1] 0.014 | duvelisib 0.019 | gandotinib 0.079 | tozasertib 0.098 | doramapimod -0.002 | bafetinib 0.027 | [2] -0.006 | nilotinib 0.019 | [3] 0.093 | dasatinib -0.063 | [4] -0.184 | [5] 0.031 | quisinostat 0.074 | tipifarnib -0.025 | [6] 0.016 | [7] -0.054 | [8] 0.087

ABHD17A isoform 2 (UniProt Q96GS6)
Chain of UniProt Q96GS6 (Q96GS6 whole entry, looked up): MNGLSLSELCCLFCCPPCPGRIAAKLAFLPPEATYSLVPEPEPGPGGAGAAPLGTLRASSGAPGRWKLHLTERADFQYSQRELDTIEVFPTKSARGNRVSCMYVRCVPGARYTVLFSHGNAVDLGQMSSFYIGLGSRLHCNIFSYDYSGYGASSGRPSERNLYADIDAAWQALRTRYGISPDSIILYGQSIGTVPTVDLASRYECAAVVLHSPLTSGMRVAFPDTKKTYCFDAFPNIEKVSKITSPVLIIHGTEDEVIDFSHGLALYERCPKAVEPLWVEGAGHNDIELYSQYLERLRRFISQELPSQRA
inactive: lapatinib -0.034 | pictilisib -0.044 | crizotinib 0.017 | [1] -0.074 | duvelisib 0.01 | gandotinib 0.139 | tozasertib 0.019 | doramapimod 0.044 | bafetinib 0.019 | [2] 0.065 | nilotinib 0.062 | [3] 0.038 | dasatinib -0.141 | [4] 0.096 | [5] 0.017 | quisinostat -0.09 | tipifarnib 0.097 | [6] -0.007 | [7] 0.008 | [8] 0.007

AKR1C2 (UniProt P52895)
Chain of UniProt P52895 (P52895 whole entry, looked up): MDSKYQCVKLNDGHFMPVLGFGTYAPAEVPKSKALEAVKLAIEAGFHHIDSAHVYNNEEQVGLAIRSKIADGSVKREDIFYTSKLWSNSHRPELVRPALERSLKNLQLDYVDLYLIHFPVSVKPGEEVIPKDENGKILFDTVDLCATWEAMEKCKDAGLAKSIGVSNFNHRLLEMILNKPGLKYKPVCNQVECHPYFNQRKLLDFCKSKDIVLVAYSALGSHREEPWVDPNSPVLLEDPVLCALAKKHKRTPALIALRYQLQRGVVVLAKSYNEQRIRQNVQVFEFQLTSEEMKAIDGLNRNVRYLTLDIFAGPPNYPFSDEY
active: gandotinib 0.276
inactive: lapatinib -0.012 | pictilisib -0.022 | crizotinib -0.059 | [1] -0.201 | duvelisib 0.049 | tozasertib 0.014 | doramapimod -0.011 | bafetinib 0.108 | [2] 0.18 | nilotinib 0.02 | [3] -0.031 | dasatinib -0.006 | [4] -0.009 | [5] -0.045 | quisinostat -0.043 | tipifarnib 0 | [6] 0.019 | [7] -0.039 | [8] -0.034

ARHGEF2 (UniProt Q92974)
inactive: lapatinib 0.014 | pictilisib 0.005 | crizotinib -0.016 | [1] 0.006 | duvelisib -0.017 | gandotinib 0.025 | tozasertib 0.018 | doramapimod 0.089 | bafetinib -0.045 | [2] 0.04 | nilotinib 0.014 | [3] -0.01 | dasatinib -0.01 | [4] -0.025 | [5] 0.013 | quisinostat -0.048 | tipifarnib -0.04 | [6] 0.006 | [7] -0.008 | [8] 0.013

ACIN1 (UniProt E7EQT4)
inactive: lapatinib -0.001 | pictilisib -0.047 | crizotinib -0.1 | duvelisib -0.021 | gandotinib 0.047 | tozasertib 0 | doramapimod 0.068 | bafetinib -0.063 | [2] 0.032 | nilotinib 0.033 | [3] -0.032 | dasatinib 0.043 | [4] 0.006 | [5] 0.195 | quisinostat -0.087 | tipifarnib -0.021 | [6] -0.072 | [7] 0.041 | [8] -0.039
active: [1] -0.28

ASCC2 (UniProt Q9H1I8)
inactive: lapatinib -0.012 | pictilisib 0.049 | crizotinib -0.044 | [1] 0.048 | duvelisib 0.04 | gandotinib -0.026 | tozasertib 0.023 | doramapimod -0.007 | bafetinib -0.205 | [2] -0.002 | nilotinib -0.005 | [3] -0.029 | dasatinib -0.01 | [4] -0.018 | [5] 0.026 | quisinostat -0.06 | tipifarnib 0.082 | [6] 0.035 | [7] 0.038 | [8] -0.023

AK1 (UniProt P00568)
Chain of UniProt P00568 (P00568 whole entry, looked up): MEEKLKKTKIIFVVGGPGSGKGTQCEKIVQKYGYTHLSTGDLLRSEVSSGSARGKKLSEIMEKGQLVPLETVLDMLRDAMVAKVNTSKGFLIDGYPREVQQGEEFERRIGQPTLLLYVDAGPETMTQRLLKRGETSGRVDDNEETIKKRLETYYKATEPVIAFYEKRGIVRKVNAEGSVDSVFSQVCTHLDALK
active: [1] 0.285
inactive: lapatinib -0.027 | pictilisib -0.011 | crizotinib 0.091 | duvelisib -0.001 | gandotinib -0.118 | tozasertib 0.023 | doramapimod -0.037 | bafetinib 0.06 | [2] -0.189 | nilotinib 0.023 | [3] 0.008 | dasatinib -0.038 | [4] 0.015 | [5] 0.011 | quisinostat 0.118 | tipifarnib 0.056 | [6] 0.004 | [7] 0.003 | [8] 0.009

ALDH1B1 (UniProt P30837)
Chain of UniProt P30837 (P30837 whole entry, looked up): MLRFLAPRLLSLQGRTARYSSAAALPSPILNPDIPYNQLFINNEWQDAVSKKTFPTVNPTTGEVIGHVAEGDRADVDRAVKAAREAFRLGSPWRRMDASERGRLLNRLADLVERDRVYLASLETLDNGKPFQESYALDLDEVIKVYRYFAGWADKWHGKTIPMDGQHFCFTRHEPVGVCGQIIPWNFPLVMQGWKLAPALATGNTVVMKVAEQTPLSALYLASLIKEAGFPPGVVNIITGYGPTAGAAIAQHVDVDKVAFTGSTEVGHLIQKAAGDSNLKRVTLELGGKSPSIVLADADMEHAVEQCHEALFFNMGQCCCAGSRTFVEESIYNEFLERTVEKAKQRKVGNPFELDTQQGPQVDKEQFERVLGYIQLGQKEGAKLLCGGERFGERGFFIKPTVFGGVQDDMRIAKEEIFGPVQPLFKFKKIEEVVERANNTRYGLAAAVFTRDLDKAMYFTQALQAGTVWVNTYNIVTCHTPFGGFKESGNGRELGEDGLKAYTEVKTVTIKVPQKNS
inactive: lapatinib -0.012 | pictilisib 0.008 | crizotinib -0.007 | [1] -0.024 | duvelisib 0.058 | gandotinib 0.052 | tozasertib 0.021 | doramapimod -0.017 | bafetinib -0.049 | [2] -0.041 | nilotinib 0.096 | [3] -0.015 | dasatinib -0.022 | [4] 0.013 | [5] 0.034 | quisinostat 0.118 | tipifarnib 0.05 | [6] 0.046 | [7] 0.011 | [8] 0.003

ACIN1 isoform 5 (UniProt Q9UKV3)
inactive: lapatinib 0.012 | pictilisib -0.024 | crizotinib 0.034 | [1] 0.022 | duvelisib -0.002 | gandotinib -0.003 | tozasertib 0.003 | doramapimod 0.01 | bafetinib -0.013 | [2] 0.002 | nilotinib 0.017 | [3] -0.018 | dasatinib -0.012 | [4] 0.001 | [5] 0.008 | quisinostat 0.011 | tipifarnib 0 | [6] -0.063 | [7] 0.024 | [8] 0.01

ABHD12 isoform 2 (UniProt Q8N2K0)
Chain of UniProt Q8N2K0 (Q8N2K0 whole entry, looked up): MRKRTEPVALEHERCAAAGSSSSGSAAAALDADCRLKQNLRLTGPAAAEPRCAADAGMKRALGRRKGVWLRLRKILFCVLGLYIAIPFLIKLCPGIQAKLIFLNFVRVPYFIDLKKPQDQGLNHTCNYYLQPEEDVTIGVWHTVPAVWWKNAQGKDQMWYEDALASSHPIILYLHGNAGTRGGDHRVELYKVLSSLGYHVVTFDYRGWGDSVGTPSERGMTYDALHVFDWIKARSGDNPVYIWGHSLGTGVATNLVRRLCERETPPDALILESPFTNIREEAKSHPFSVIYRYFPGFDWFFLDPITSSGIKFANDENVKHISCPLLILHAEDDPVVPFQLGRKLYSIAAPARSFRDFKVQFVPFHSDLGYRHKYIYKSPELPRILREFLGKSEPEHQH
inactive: lapatinib -0.006 | pictilisib -0.069 | crizotinib -0.04 | [1] 0.078 | duvelisib -0.057 | gandotinib -0.095 | tozasertib 0.06 | doramapimod 0.04 | bafetinib 0.062 | [2] -0.063 | nilotinib 0.005 | [3] -0.004 | dasatinib 0.028 | [4] 0.058 | [5] -0.068 | quisinostat 0.044 | tipifarnib -0.077 | [6] -0.025 | [7] -0.02 | [8] 0.019

AMMECR1 (UniProt Q9Y4X0)
Chain of UniProt Q9Y4X0 (Q9Y4X0 whole entry, looked up): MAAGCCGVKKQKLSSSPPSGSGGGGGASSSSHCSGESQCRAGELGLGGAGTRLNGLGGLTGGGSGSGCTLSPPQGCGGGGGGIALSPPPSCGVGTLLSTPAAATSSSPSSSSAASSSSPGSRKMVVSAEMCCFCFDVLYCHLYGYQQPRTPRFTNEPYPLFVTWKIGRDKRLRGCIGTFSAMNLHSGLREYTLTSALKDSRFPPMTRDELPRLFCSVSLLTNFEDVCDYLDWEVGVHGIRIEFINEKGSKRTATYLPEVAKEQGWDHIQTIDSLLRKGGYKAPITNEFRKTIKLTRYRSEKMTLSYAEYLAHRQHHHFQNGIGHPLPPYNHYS
inactive: lapatinib 0.005 | pictilisib -0.013 | crizotinib -0.011 | [1] -0.027 | duvelisib 0.022 | gandotinib -0.019 | tozasertib 0.039 | doramapimod -0.009 | bafetinib -0.04 | [2] 0.037 | nilotinib -0.005 | [3] -0.025 | dasatinib -0.037 | [4] 0.017 | [5] 0.035 | quisinostat -0.054 | tipifarnib 0.022 | [6] 0.021 | [7] 0.007 | [8] -0.024
